# Bioassay records from PubChem.
# PV pol inh – inhibitors of poliovirus RNA polymerase binding and polymerization; poliovirus polymerase elongation, fluorescence polarization; active compounds read low; % elongation, % (compound at 16.7 µg/mL); actives 0.66% (n = 150,000); AID 588519; in the data active = % elongation below about 90%
# MenB inh – Mtb MenB enzyme inhibition. MenB enzyme assay, absorbance read-out. inhibition, % (concentration not given with the values). actives 0.43% (n = 100,000); in the data active = inhibition above about 21%, passing the limit was not always enough
# Mtb MbtI inh – MbtI salicylate synthase inhibition. P9WFX0. purified MbtI enzyme, fluorescence intensity read-out. inhibition, % (no concentration beside the values). actives 0.89% (n = 100,000). AID 493033; in the data active = inhibition mostly above about 56%, no sharp cut-off; inactive = mostly below about 77%
# Target sequence (P9WFX0 whole entry, looked up): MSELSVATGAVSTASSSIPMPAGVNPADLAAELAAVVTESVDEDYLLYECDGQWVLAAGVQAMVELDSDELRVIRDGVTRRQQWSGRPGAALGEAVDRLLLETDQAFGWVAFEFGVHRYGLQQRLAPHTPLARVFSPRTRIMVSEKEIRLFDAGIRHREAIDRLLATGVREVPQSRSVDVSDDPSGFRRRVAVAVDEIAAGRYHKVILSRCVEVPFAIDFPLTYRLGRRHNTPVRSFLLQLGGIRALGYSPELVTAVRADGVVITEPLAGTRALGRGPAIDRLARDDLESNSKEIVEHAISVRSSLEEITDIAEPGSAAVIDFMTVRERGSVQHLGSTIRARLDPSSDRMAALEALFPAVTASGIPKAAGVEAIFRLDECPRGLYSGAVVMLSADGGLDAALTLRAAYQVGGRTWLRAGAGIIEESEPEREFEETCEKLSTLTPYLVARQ
# Starred values were filed as active, the others as inactive; . = no result given. The list is not random: actives were taken first. Their share in the collection is about 1.5%.
SMILES,PV pol inh,MenB inh,Mtb MbtI inh
NC(=O)c1c(NC(=O)Nc2ccccc2)sc2c1CCCC2,107.0,-3.3,.
O=C(Nc1ccc(N2C(=O)C=CC2=O)cc1Cl)c1ccco1,99.0,11.3,96.2*
c1ccc2c(c1)oc1c(N3CCNCC3)ncnc12,103.0,-26.8,11.6
C=CCn1c(NCc2ccccc2)nc2ccccc21,106.0,-3.5,.
Cc1ccc(N(O)S(=O)(=O)c2ccc(C)cc2)cc1,107.0,18.5,64.9*
N#CC1=C(N)SC(N)=C(C#N)C1c1ccc(O)cc1,92.0,-174.1,83.3*
CCOC(=O)c1c(-c2ccccc2)csc1NC(=O)c1cc(-c2ccc(Br)cc2)on1,78.0*,.,.
O=C(CCc1ccccc1)NC1CCS(=O)(=O)C1 (stereo unspecified),.,-3.6,-1.9
c1ccc(C2=NNC(=NCC3CCCO3)SC2)cc1 (stereo unspecified),114.0,-5.9,33.1
CCc1ccc(N2C(=O)CC(Sc3ccccn3)C2=O)cc1 (stereo unspecified),103.0,-31.5,69.4*
Cn1c(SCc2ccc(F)cc2)nnc1C1COc2ccccc2O1 (stereo unspecified),105.0,8.6,-5.7
Cc1cc(N)c(O)cc1C,109.0,-128.6,100.2*
CCCc1cc(=O)[nH]c(=S)[nH]1,104.0,-3.9,31.3
Cc1nc2c3ccccc3nc(NNC(=O)CCC(=O)NC3CCCC3)n2n1,100.0,1.9,-0.4
CCN1C(=O)/C(=C\c2ccc(-c3ccc(Cl)c(C(=O)O)c3)o2)SC1=S,75.0,-159.4,66.6*
NCC1CCN(Cc2ccccc2)C1 (stereo unspecified),103.0,28.2*,34.2
CCNS(=O)(=O)c1ccc(S(=O)(=O)N(Cc2ccccn2)C2CCCCC2)cc1,105.0,-23.8,-13.4
COc1ccc(NC(=O)C(C)n2nnc3sc(-c4ccccc4)cc3c2=O)cc1Cl (stereo unspecified),76.0*,.,.
CCc1ccc(S(=O)(=O)c2nnn3c2nc(NCc2ccccc2)c2cc(Cl)ccc23)cc1,104.0,.,.
Cc1c(C(C)C)c(=O)oc2cc(O)ccc12,104.0,.,81.7
CC(=O)N(C)c1nc(-c2ccccc2)cs1,102.0,-49.5,4.0
COC(=O)c1sccc1NC(=O)Nc1cn(C)c(=O)c2ccccc12,98.0,4.1,51.2
Cc1nn(CCC(N)=S)c2nc(-c3ccccc3)ccc12,73.0*,-29.4,174.6
COc1ccccc1OCCNC(=O)c1coc2ccccc2c1=O,103.0,-22.3,-6.7
COC(=O)/C=C/C(=O)Nc1ccccc1,101.0,-11.2,101.3*
SMILES,PV pol inh,MenB inh,Mtb MbtI inh
CC(=O)NC(C)c1nc2ccccc2n1CC(=O)Nc1ccc(C(C)C)cc1 (stereo unspecified),103.0,.,-4.9
CC1(C)C=C(O)C(C2(O)C(=O)c3ccccc3C2=O)C(=O)C1 (stereo unspecified),19.0*,-27.8,.
CCOC(=O)c1ccc(NC(=S)NC(C)c2ccc3c(c2)OCCO3)cc1 (stereo unspecified),54.0*,-22.6,-0.6
O=C(Nc1scc(-c2cccs2)c1C(=O)O)c1cccs1,100.0,-20.9,.
CCOc1ccc(C2=C(C(C)=O)Sc3nnc(C)n3N2C(C)=O)cc1,79.0*,.,.
CC(C)(C)C1CCc2onc(C(=O)Nc3sc4c(c3C#N)CCCC4)c2C1 (stereo unspecified),82.0*,.,.
COc1cccc(C2CC(=O)N3CN(C4CCCCC4)CSC3=C2C#N)c1 (stereo unspecified),77.0*,.,.
CCOC(=O)C1CCCN(C(=O)C23CC4CC(CC(C4)C2)C3)C1 (stereo unspecified),103.0,.,-11.1
CCc1ccc2c(c1)S(=O)(=O)C(C(F)(F)F)CO2 (stereo unspecified),84.0*,4.1,.
Cc1cc(C)c2c(-n3cccc3)c(C(=O)OC3CC(C)OC3=O)sc2n1 (stereo unspecified),104.0,-25.0,-2.0
COc1ccc(N=Cc2ccc(SC)cc2)cc1N,99.0,.,-1.8
O=C(NCCc1nc2ccccc2n1CCCOc1ccc(Cl)cc1)c1ccco1,102.0,-5.9,2.5
CCCCN(C)Cc1nc2ccccc2n1C,101.0,-3.3,8.4
O=C(CSc1ccccc1Cl)Nc1ccc(N2CCOCC2)cc1,101.0,.,24.4
O=C(O)C1Nc2ccccc2C2C=CCC12 (stereo unspecified),37.0,10.5,.
O=C(c1ncoc1-c1ccc2ccccc2c1)N1CCN(c2ccccc2)CC1,101.0,-9.9,-0.6
CN(C(=O)Nc1cn(C)c(=O)c2ccccc12)c1ccccc1,99.0,.,.
CC(=O)Oc1c(Br)cc2oc(=O)sc2c1Br,99.0,-65.1,91.0*
O=C1C=CC(=O)N1C1CC1,102.0,10.3,91.5*
COc1ccc(-c2noc(N3CCC(C(=O)NC(C)CCc4ccccc4)CC3)n2)cc1 (stereo unspecified),102.0,-10.7,-18.1
CNC(=O)NC(=O)C(C)N1c2ccccc2NC(=O)C1CC(=O)Nc1ccc(C)cc1C (stereo unspecified),109.0,9.4,-7.8
CN(Cc1ccccc1)C(=O)c1ccc2c(c1)S(=O)(=O)N=C1CCCCCN12,100.0,-22.0,-2.5
CCOC(=O)c1ccc(N2CC(O)=C(c3nc4ccccc4s3)C2=N)cc1,101.0,-0.9,-103.5
Cc1cc(N)c(N)cc1C,100.0,-16.5,-6.7
CCN1CCN(C(=O)c2cc[n+]([O-])cc2)CC1,104.0,.,-1.2
SMILES,PV pol inh,MenB inh,Mtb MbtI inh
O=C(O)c1cccnc1SC1CC(=O)N(c2ccc(Cl)cc2)C1=O (stereo unspecified),105.0,-17.4,65.5*
COC(=O)C(F)C(=O)OC,88.0*,10.8,-0.6
COc1cc(C)ccc1OCC(=O)NN1C(C)CCCC1C (stereo unspecified),104.0,-13.2,-3.3
COc1ccc(C(=O)Nc2ccccc2C(=O)NC(C(=O)O)C(C)C)cc1 (stereo unspecified),100.0,-5.3,-9.6
C=CCC1Cc2ccccc2C(CC=C)N1 (stereo unspecified),100.0,39.3*,-3.1
NC1CCN(C(=O)C2CC2)CC1,101.0,16.9,-0.9
CC1=C(C)CC2C(=O)N(c3ccc(N4CCOCC4)cc3)C(=O)C2C1 (stereo unspecified),100.0,.,-3.2
O=C1C=CC(=NS(=O)(=O)c2ccc(F)cc2)C=C1,100.0,20.6,98.4*
O=C(Oc1nsnc1N1CCOCC1)c1ccccc1,47.0*,-6.5,.
CCN(CC)c1ccc(/C=c2\sc3ncnn3c2=O)cc1,119.0,-4.4,-10.2
COc1ccc(C(=O)OCC2CC2)cc1Br,102.0,-25.1,-6.9
O=C(O)c1ccc2ccccc2c1O,100.0,-22.2,141.1
CN1CCC(=NNC(=O)c2ccc(CN(c3ccccc3)S(C)(=O)=O)cc2)CC1,101.0,15.1,6.2
CN(C)CCC(=O)c1ccccc1,103.0,.,21.5
CC(=O)N1N=C2c3ccccc3CCC2C1c1cccs1 (stereo unspecified),112.0,1.5,0.4
CCC1CCCCN1C(=O)c1cc2ccccc2oc1=O (stereo unspecified),59.0*,-7.5,.
O=S1(=O)N=C2CCCCCN2C(c2ccc(Br)cc2)N1 (stereo unspecified),22.0*,4.5,-4.5
Clc1ccc(-c2csc(-c3cccc(-n4cccc4)c3)n2)cc1,105.0,-0.2,26.4
COc1ccc2c(COC(=O)c3cncc(Br)c3)cc(=O)oc2c1,102.0,-0.7,-25.8
O=C(c1noc2c1CCCCC2)N1CCCc2ccccc21,106.0,-38.0,-4.5
O=C1Cc2ccccc2C(=O)N1c1ccccc1,98.0,.,-3.3
O=C(N/N=C1\C/C(=N\NC(=O)c2ccncc2)c2ccccc21)c1ccncc1,87.0*,-205.7,-34.5
